Hits are enriched below; roughly 21% of the tested compounds scored in any of these assays.
Shiga toxin inh: blocks Shiga toxin action in Vero cells | 9.2% of 290,000 active | AID 2315 | Vero cells, Shiga toxin protein synthesis inhibition reporter | inhibition, % at 38.7 µM; in the data active = inhibition mostly above about 28%, no sharp cut-off; inactive = mostly below about 43%; note: 0% is about no effect
Pf growth 48h: inhibits P. falciparum growth in the first generation, 48 h; P. falciparum luciferase growth in erythrocytes, 48 h; Potency, µM (doses to about 28.7 µM), without a hit: top-dose activity change, negative = inhibition, most hits filed as inhibitors; 5.9% of 310,000 active; note: potency is the fitted concentration of half-maximal effect; % is set by controls: 0 for no effect and ±100 for the full control effect
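Growth was read as firefly luciferase luminescence after a 48 h, 37 C, 5% CO2 exposure of compounds to reporter-bearing P. falciparum cultures (0.1% parasitemia, 2% hematocrit final) in Albumax-supplemented RPMI 1640.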
Pf growth 96h: P. falciparum growth inhibition at 96 hours | P. falciparum luciferase reporter growth, 96 h | Potency, µM (highest dose often 28.7 µM), without a hit: at the top dose activity change, negative = inhibition, usual class: inhibitors | 6.9% of 320,000 active | AID 504834; note: potency is the fitted concentration of half-maximal effect; % is set by controls: 0 for no effect and ±100 for the full control effect
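Two parasite generations (96 h, 37 C, 5% CO2) of compound exposure in infected erythrocytes (0.05% parasitemia, 2% hematocrit). Luciferase-reporter P. falciparum; decreased luminescence indicates inhibited growth, aimed at apicoplast-acting delayed death.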
CHX counter: counter-screen for Shiga toxin inhibitors: cycloheximide protein synthesis inhibition. cell reporter, cycloheximide protein synthesis inhibition counterscreen. max response, %. 12% of 300,000 active; in the data active = max response mostly above about 13%, no sharp cut-off; inactive = mostly below about 14%; note: read at 38.3 µM for the half of the compounds with a filed dose; 0% is about no effect
An asterisk follows results filed as active; i = inactive; u = inconclusive; x = not tested or not shown. Unless noted, calls come from the whole dose curve; as a rule, active = well fitted inhibition curve with a large enough effect; inconclusive = small, poorly fitted or top-dose-only effect, or another doubt; inactive = no such curve, though single readings can be large or run the other way.

SMILES | Shiga toxin inh | Pf growth 48h | Pf growth 96h | CHX counter
Clc1ccc2nc(CN3CCCCC3)cn2c1 | -21 | 6% | -73% | -4
COc1ccc(C2CC(c3ccc(Br)cc3)=NN2C(=O)CSC2=NN3CCCC(=O)N=C3S2)cc1 (stereo not drawn) | -7 | u | 1% | -5
O=C(NC(=S)Nc1ccc(NC(=O)c2ccco2)cc1)c1ccccc1 | -7 | 1% | 69% | 0
C(=N\NC1=Nc2cccc3cccc1c23)/c1cccnc1 | 72* | 112% | -17% | 40*
COC(=O)CC1(C(=O)OC)Oc2ccc(Br)cc2C(=O)N1c1cccc(Cl)c1Cl (stereo not drawn) | -15 | u | 13µM* | 1
O=C(N/N=C/c1cccc(NC(=O)c2ccc(Cl)cc2)c1)c1cccc(O)c1 | 77* | 90% | 356% | 26*
CN/C=C1\C(=O)C(C)(C)Oc2ccc3ccc(=O)oc3c21 | -2 | -9% | x | -3
O=C(CN1CCc2cc3c(cc2C1)OCCCO3)Nc1cccc(Br)c1 | 4 | 11% | u | 7
COc1cc(CNCCCSc2nnnn2C)cc(Br)c1OC | x | -18% | u | x
COc1cc(C(=O)NCC2CCCO2)cc(Br)c1OCc1ccccc1 (stereo not drawn) | x | u | -12% | x
CCOC(=O)N1CCC(n2c(SCC(=O)Nc3ccccc3OC)nc3ccccc3c2=O)CC1 | -5 | 10µM* | -4% | -3
Cc1ccc(C)c(Nc2ncnc3nc[nH]c23)c1 | -15 | x | -17% | -7
CCn1c(-c2ccccc2)c[nH]c1=S | -20 | 0% | u | -3
O=C(Nc1cccc(-c2nnc(-c3ccco3)o2)c1)C(c1ccccc1)c1ccccc1 | -6 | x | 5.2µM* | -3
COCCN1CCN(C(=O)c2cc(COc3cc(C)ccc3C)on2)CC1 | 81* | 8% | 36% | 39*
C=CCCC(=O)N1CCCC(C(=O)c2cccc(OC)c2)C1 (stereo not drawn) | 12 | 5% | u | 21*
CCCCn1c(N)c(N(CCOC)C(=O)C2CC(=O)N(c3ccc(CC)cc3)C2)c(=O)[nH]c1=O (stereo not drawn) | x | -7% | 5% | x
O=C(CSc1cccc2cccnc12)Nc1ccc(S(=O)(=O)N2CCOCC2)cc1 | 25 | 12µM* | -9% | 14
CC(C)(C)NC(=O)CCCSc1nc2ccccc2s1 | 72* | 188% | 190% | 47*
CC(C)C(NC(=O)CN1C(=O)c2ccccc2C1=O)c1ccccc1 (stereo not drawn) | -6 | 26% | 26% | -3
COC(=O)C1=CN(c2ccc(Cl)cc2)C=C(C(=O)OC)C1c1ccc([N+](=O)[O-])cc1 | -4 | 13µM* | 5.2µM* | 1
CCOC(=O)C1(CCc2ccccc2)CCN(C(=O)[C@@H]2C[C@@H](C)NC(=S)N2)CC1 | 15 | u | u | 13*
O=C(Nc1ccccc1)N1CCC(C(=O)N2CCCC(C(F)(F)F)C2)CC1 (stereo not drawn) | 26 | u | u | -3
Nc1c(C(=O)N2CCOCC2)oc2ccccc12 | 15 | 12% | u | 18*
CCOC(=O)c1oc2ccccc2c1COC(=O)CNC(=O)c1ccc(C)cc1 | x | -17% | 12% | x
SMILES | Shiga toxin inh | Pf growth 48h | Pf growth 96h | CHX counter
CC1CCN(S(=O)(=O)c2ccc(C(=O)Nc3ccccc3-c3nc4ccccc4[nH]3)cc2)CC1 | -7 | 4.1µM* | 7.4µM* | -7
Cc1ccc(O)c(C(=O)c2cnn(C(=O)c3cccc(S(=O)(=O)N(C)C)c3)c2)c1 | x | 17% | 6% | x
CC1CCCC(C)N1CC(O)COc1c(F)cc(Br)cc1F (stereo not drawn) | 9 | 10µM* | u | 5
O=C(CCCc1ccccc1)Nc1ccc(Br)cc1F | x | 46% | 7% | 55*
COCCn1c(SCc2cccc([N+](=O)[O-])c2)nc2ccccc2c1=O | -3 | 9.3µM* | u | -6
C=CCNC(=S)Nc1ccc(F)cc1F | -13 | 20% | 54% | 1
Cc1cccc(NC(=O)C23CCC(C)(C(=O)O2)C3(C)C)c1 (stereo not drawn) | 10 | 1% | 14% | 7
CCN(Cc1ccncc1)Cc1nc(Cc2ccccc2Cl)no1 | -14 | 10µM* | u | 0
CCc1ccc(CN2CCN(c3ncccn3)CC2)cc1 | x | u | u | 26*
COC(=O)/C=C/C(=O)Nc1cccc(C(F)(F)F)c1 | 18 | u | u | -2
CS(=O)(=O)c1ccc2nc(NC(=O)c3cccc([N+](=O)[O-])c3)sc2c1 | 75* | 35% | u | 31*
C=CCNC1=C2C[C@@H](C)C[C@H](OC)[C@H](O)[C@@H](C)/C=C(\C)[C@H](OC(N)=O)[C@@H](OC)/C=C\C=C(/C)C(=O)NC(=CC1=O)C2=O | x | 0.6µM* | 11µM* | x
COc1ccc(C(=O)Nc2ccccc2C(=O)NC(Cc2ccc(O)cc2)C(=O)NNC(=O)c2ccccc2)cc1 (stereo not drawn) | -2 | 10µM* | 32% | 20*
CCn1c(C)nc2cc(C(=O)N/N=C/c3cccc(OC)c3O)ccc21 | 60* | u | u | 18

High-throughput results from PubChem.
